NS1 function inh: influenza NS1 inhibition; Potency, µM (doses to about 46.1 µM); actives 0.4% (n = 270,000); also: actives are rising curves; nearly all actives have a fitted effect of over 50% in size
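Growth recovery, yeast-based: influenza A NS1 expressed in S. cerevisiae causes slow growth, and suppressors are detected by OD600. The parent strain without NS1 is used as positive control.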
Shiga toxin inh: inhibitors of Shiga toxin in Vero cells. Vero cells, Shiga toxin protein synthesis inhibition reporter. inhibition, % at 38.7 µM. actives 9.2% (n = 290,000). AID 2315; in the data active = inhibition mostly above about 28%, no sharp cut-off; inactive = mostly below about 43%
SARS PLP yeast: inhibitors of SARS-CoV papain-like protease in yeast; Potency, µM (doses to about 32.9 µM), actives largely listed as activators; actives 0.19% (n = 330,000); S. cerevisiae expressing SARS-CoV PLpro, growth rescue; also: nearly all actives have a fitted effect of over 55% in size
CHX counter: counter-screen for Shiga toxin inhibitors: cycloheximide protein synthesis inhibition; cell reporter, cycloheximide protein synthesis inhibition counterscreen; max response, %; actives 12% (n = 300,000); AID 2314; in the data active = max response mostly above about 13%, no sharp cut-off; inactive = mostly below about 14%; also: read at 38.3 µM for the half of the compounds with a filed dose
Large screens that a line does not name were inactive. Compounds with a hit are over-represented: about 12% of the library has one in this group of screens. Unless noted, calls follow the shape of the full dose curve.

O=C(NCC1CCCO1)Nc1cccc(Cl)c1 (stereo unspecified)	Shiga toxin inh 27, CHX counter 17
CCOC(=O)c1sc2nccc(OC)c2c1N=CN(C)C	none (no result: NS1 function inh)
COc1cc(C)c(CNc2ccc(OC)c(OC)c2)cc1C	Shiga toxin inh 76, CHX counter 14
Cc1ccccc1-c1ccccc1N	none
O=C(c1cc(COc2ccc3ncccc3c2)on1)N1CCC[C@H]1CO	Shiga toxin inh 56, CHX counter 34
COc1ccc(CNc2nc3nc(C)cc(C)n3n2)cc1	Shiga toxin inh 34
Nc1nnc(-c2ccc(Cl)cc2)o1	none
CCOc1ccc2cc(C3CC(c4ccco4)=NN3S(=O)(=O)c3ccccc3)c(Cl)nc2c1 (stereo unspecified)	NS1 function inh inconclusive, Shiga toxin inh 68, CHX counter 19
Cc1[nH]c(=S)c(C#N)c(-c2ccco2)c1C(=O)N(C)C	none (no result: NS1 function inh)
Clc1cccc(-c2csc(Nc3cccnc3)n2)c1	none
CCCc1ccc2oc(C(=O)N3CCC(C(N)=O)(N4CCCCC4)CC3)c(C)c2c1	none
CC(=O)Nc1cc(-c2ccccc2)nn1Cc1ccc(Cl)cc1	none
COc1ccc(Br)cc1C1Nc2cccc3cccc(c23)N1	CHX counter 30 (no result: Shiga toxin inh)
CSc1cccc(NC(=O)/C=C/c2ccccc2)c1	Shiga toxin inh 71.4, CHX counter 35.6
COC(=O)c1ccc(CN2C(=O)NC3(CCCCC3)C2=O)cc1	Shiga toxin inh 61, CHX counter 119 (no result: NS1 function inh)
Cc1nc2c(sc3nc4c(cc32)COC(C)(C)C4)c(=O)n1CC(=O)NCc1ccco1	Shiga toxin inh 39.1, CHX counter 24.2
CCc1ccc(NC(=O)c2sccc2-n2cccc2)cc1	CHX counter 19.1
CCCCOc1ccc(C(=O)NCc2ccccn2)cc1	CHX counter 21
CCn1c(-c2ccccc2)csc1=Nc1ccc(O)cc1	Shiga toxin inh 82, CHX counter 48 (no result: NS1 function inh)
Cc1ccc(NC(=O)c2ccc3c(c2)C(=O)N(CC2CCCO2)C3=O)cc1C (stereo unspecified)	Shiga toxin inh 67.3, CHX counter 44.9
COc1ccc(NC(=O)Nc2ccc3c(c2)CCC3)cc1	Shiga toxin inh 36, CHX counter 27
Nc1cc(F)ccc1N1CCCCCC1	none (no result: NS1 function inh)
COC(=O)c1c(-c2ccncc2)csc1NC(=O)c1ccoc1C	Shiga toxin inh 66, CHX counter 21
Cc1ccc(-c2nnc(-c3cccc(NC(=O)c4cccs4)c3)o2)cc1	Shiga toxin inh 38.6
O=C(C1CCN(S(=O)(=O)c2cccnc2)CC1)N1CCN(c2ccccc2Cl)CC1	CHX counter 26 (no result: SARS PLP yeast)
CC(=O)Nc1ccc(C#Cc2ccc(NC(C)=O)cc2)cc1	Shiga toxin inh 68, CHX counter 34
CSc1nc2c(cc1C#N)C(=O)CC(C)(C)C2	none
c1ccc2oc(-c3[nH]ncc3CN3CCSCC3)cc2c1	none
CCC(Oc1ccccc1OC)C(=O)Nc1ccc2c(c1)OCCO2 (stereo unspecified)	CHX counter 16
COc1ccc(NC(=O)CSCC(=O)Nc2cccc(S(=O)(=O)N3CCCCCC3)c2)cc1	none (no result: NS1 function inh, Shiga toxin inh, CHX counter)
CCOC(=O)C1CCCN(C(=O)c2cc(COc3ccc(C)nc3)on2)C1 (stereo unspecified)	Shiga toxin inh 73, CHX counter 51
O=C1CCC[C@@H]2[C@H]3CCC[N+]4([O-])CCC[C@@H](CN12)[C@@H]34 (stereo partly specified)	none
CCC(=O)NC(=S)Nc1ccc(-c2nc3ccccc3s2)cc1	Shiga toxin inh 69, CHX counter 49
O=S(=O)(c1ccc2nc(Cl)c(Cl)nc2c1)N1CCN(S(=O)(=O)c2c(F)cccc2F)CC1	none (no result: NS1 function inh, SARS PLP yeast)
COc1ccccc1/C=C(/NC(=O)c1ccccc1)C(=O)NCCCn1ccnc1	none
COc1cccc(C(=O)Nc2cc(C)on2)c1OC	Shiga toxin inh 76, CHX counter 49 (no result: NS1 function inh)
Cc1nc(-c2ccc(NC(=O)c3ccccc3C)cc2)cs1	Shiga toxin inh 61.2, CHX counter 31.1
O=C(O)c1cnc(-c2ccccc2)nc1-c1ccccc1	none (no result: NS1 function inh)
COc1ccc(Cl)cc1NC(=O)Nc1cc(C)on1	Shiga toxin inh 61, CHX counter 36
Cc1cc(NC(=O)COc2cccc(C)c2C)no1	Shiga toxin inh 60, CHX counter 28
COc1cc(C(=S)N2CCCCC2)ccc1OCC(=O)Nc1ccccc1Cl	none (no result: NS1 function inh)
Cc1cc(-n2c(C)cc(C(=O)CN3C(=O)NC4(CCCC4)C3=O)c2C)no1	CHX counter 27
CC(NC(=O)COC(=O)C1=COCCO1)C12CC3CC(CC(C3)C1)C2 (stereo unspecified)	none
O=C1C=C(Nc2ccc(F)cc2)c2ccccc2C1=O	none (no result: NS1 function inh, Shiga toxin inh, CHX counter)
Cc1ccc(NC(=O)c2cc(S(=O)(=O)N3CCCC3)c[nH]2)c(C)c1	none

Bioassay records deposited in PubChem BioAssay by National Center for Advancing Translational Sciences (NCATS).
